# Source: the supplement of paper PMC6555819
# Tests used:
# Assay in all cases: PBM binding z-score (relative to random genomic background probes); higher = stronger binding; sequences stand for … in GC…GCGATTGACAGCGTAGAATGAAGG
# [1] = tested on: FXR:RXRa (NR concentration 270 nM, RXRa partner concentration 90 nM)
# Outline: (§1)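 Ligand-free nuclear receptor dimers were applied to custom Agilent 4×180K protein-binding microarrays whose double-stranded probes carried direct-repeat seeds, single-nucleotide variants, half-site ablations and random human genomic background sequences in 34-nt variable regions. Incubation lasted 1 h. Binding z-scores were computed against the random background probes from regression-normalized fluorescence.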
# [2] = tested on: LXRa:RXRa (NR concentration 270 nM, RXRa partner concentration 90 nM)
# Outline: as §1
# [3] = tested on: LXRa homodimer (NR concentration 270 nM)
# Outline: as §1
# [4] = tested on: LXRb:RXRa (NR concentration 270 nM, RXRa partner concentration 90 nM)
# Outline: as §1
# [5] = tested on: LXRb homodimer (NR concentration 270 nM)
# Outline: as §1
# [6] = tested on: PPARa:RXRa (NR concentration 270 nM, RXRa partner concentration 90 nM)
# Outline: as §1
# [7] = tested on: PPARg:RXRa (NR concentration 180 nM, RXRa partner concentration 90 nM)
# Outline: as §1
# [8] = tested on: PPARg:RXRa 270nM:90nM, anti-RXR (NR concentration 270 nM, RXRa partner concentration 90 nM)
# Outline: as §1
# [9] = tested on: PPARg:RXRa 30nM:10nM, anti-RXR (NR concentration 30 nM, RXRa partner concentration 10 nM)
# Outline: as §1
# [10] = tested on: PPARg:RXRa 90nM:30nM, anti-RXR (NR concentration 90 nM, RXRa partner concentration 30 nM)
# Outline: as §1
# [11] = tested on: PPARg:RXRa DBDmut IVT, anti-RXR (DBD mutation: RXRa K156A/R161A, NR concentration 270 nM, RXRa partner concentration 90 nM)
# Outline: as §1
# [12] = tested on: PPARg:RXRa IVT, anti-PPARg (NR concentration 270 nM, RXRa partner concentration 90 nM)
# Outline: as §1
# [13] = tested on: PPARg DBDmut:RXRa IVT, anti-PPARg (DBD mutation: PPARg1 K132A/R137A, NR concentration 270 nM, RXRa partner concentration 90 nM)
# Outline: as §1
# [14] = tested on: PPARg DBDmut IVT, anti-PPARg (DBD mutation: PPARg1 K132A/R137A, NR concentration 270 nM)
# Outline: as §1
# [15] = tested on: PPARg homodimer (NR concentration 180 nM)
# Outline: as §1
# [16] = tested on: PXR:RXRa (NR concentration 270 nM, RXRa partner concentration 90 nM)
# Outline: as §1
# [17] = tested on: PXR homodimer (NR concentration 270 nM)
# Outline: as §1
# [18] = tested on: RARa:RXR (NR concentration 270 nM, RXRa partner concentration 90 nM)
# Outline: as §1
# [19] = tested on: RARa homodimer (NR concentration 270 nM)
# Outline: as §1
# [20] = tested on: RARb:RXRa (NR concentration 270 nM, RXRa partner concentration 90 nM)
# Outline: as §1
Sequence,PBM binding z-score [1],PBM binding z-score [2],PBM binding z-score [3],PBM binding z-score [4],PBM binding z-score [5],PBM binding z-score [6],PBM binding z-score [7],PBM binding z-score [8],PBM binding z-score [9],PBM binding z-score [10],PBM binding z-score [11],PBM binding z-score [12],PBM binding z-score [13],PBM binding z-score [14],PBM binding z-score [15],PBM binding z-score [16],PBM binding z-score [17],PBM binding z-score [18],PBM binding z-score [19],PBM binding z-score [20]
CCTACTGGGCCACGAAAGGTCATTGAGTCAGTGA,3.83,5.32,5.25,4.4,0.561,4.87,5.06,5.06,2.55,4.22,5.96,6.12,0.241,-0.3,3.76,5.49,1.93,5.72,1.51,4.04
ATCTCTAGGTAAGACTCAGTTGAGTGAAGAACGC,0.19,0.256,-0.143,0.303,0.234,-0.0553,0.0512,0.121,-0.116,-0.195,1.79,0.839,0.212,0.517,0.307,-0.135,0.188,-0.38,0.696,0.11
ATATGTAGGTTAGCTGGGGTCATCCAGACTAGGC,4.52,5.5,2.24,4.39,0.905,5.22,5.73,5.6,2.9,4.8,6.84,6.06,1.71,0.818,2.58,6.14,1.99,5.79,1.43,3.34
CGAACGAGGGCATGAGTAGATAGCAAATGCCGAT,0.0959,0.081,-0.748,-0.189,-1.08,0.99,1.4,0.988,0.168,0.198,2.5,2.07,-0.283,0.0377,0.101,0.0706,-0.112,0.0192,-0.164,1.85
ACTAGCAGGCCAAGGGTCACCCAAGATTAGTCCG,3.24,2.98,0.036,2.76,-0.624,5.01,8.49,7.88,6.88,9.09,1.04,4.15,0.826,-0.393,2.65,3.94,-0.00443,5.22,1.35,3.62
CTCGAAAGGTCGTGCCCAGGTGAGTATACCAAAC,5.26,3.99,0.422,3.22,0.542,4.81,2.54,3.88,1.14,2.23,0.771,1.91,0.249,0.285,2.38,3.17,0.0798,4.63,0.0863,3.91
CAAACTAGGTCAAGAGGTCAAAGCCCGCTTCCCG,7.07,6.28,5.68,5.4,1.5,6.76,10.1,8.55,7.71,8.87,8.12,8.64,4.39,2.45,7.29,6.42,1.66,7.68,2.35,5.54
ACTCGCAGGACAAAGGTCAGAGCTACGCCAGTGA,3.77,4.15,1.13,3.23,0.178,4.75,7.12,6.87,5.49,6.99,0.731,2.9,0.371,-0.29,1.88,3.6,0.075,4.72,0.499,4.29
CCGAGTAGGTTATGGGGCATCCAGGCAACGGTGA,0.103,0.375,-0.312,0.332,-0.509,2.36,3.95,4.52,1.97,4.17,2.41,3.47,0.134,-0.392,0.993,-0.0112,-0.414,0.287,0.0576,0.965
GCTAGTTGGTCAGTAATAGGTCACACACCGGTCG,1.19,1.72,1.74,1.77,0.0415,2.79,1.44,2.52,0.756,1.82,1.6,2.79,-0.0555,-0.765,1.88,2.1,0.429,2.93,0.809,2.57
ACTAGCAGGCCCAGGGTCACTCAAGATTAGTCCG,1.28,1.58,-0.164,1.69,-0.913,2.27,1.36,2.3,0.49,1.68,-0.868,0.714,-0.322,-0.342,0.073,2.4,0.0496,2.75,-0.377,2.27
CGAACGAGGGCATGAGTTGAAAGCAAATGCCGAT,0.434,0.165,-0.523,0.0977,-0.959,1.85,1.37,1.83,0.552,1.12,2.92,2.09,-0.35,-0.394,0.0525,0.538,-0.57,0.846,-0.757,1.96
CAAACTAGGTCACGAAAGGACAAAGTCGAATGAC,5.05,6.1,1.25,4.08,0.368,5.41,9.21,7.34,5.83,7.48,8.65,9.28,5.83,2.82,2.7,4.22,0.691,3.22,1.93,4.54
AGAATGTGGTTATTAAGATCAGGGAATTGCGGTC,0.0647,-0.0146,0.00993,-0.0352,0.111,-0.0476,0.144,0.078,-0.037,0.417,0.321,0.232,0.301,1.09,1.35,-0.0244,0.763,0.105,1.37,0.11
TAGCCTAGGTCATTGGGCCGGTATAGTACGCATC,4.26,2.99,0.765,2.23,0.429,3.43,2.46,2.72,0.313,1.53,1.71,3.19,0.219,-0.308,0.812,1.39,-0.428,1.95,-0.0602,3.48
